Measurements as given in PubChem BioAssay.
Records with an inconclusive call do not appear. Active and inactive are the calls of the source.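 The calls were made as follows, unless noted: active = efflux inhibition above 0.42, the validation set average plus 4 SD; inconclusive = no clear call, values can overlap the other calls; inactive = the rest.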

Columns and labels:
[1] = yeast TOR pathway RPL19A-GFP modulators, primary screen, cell-based, S. cerevisiae, multiplex flow cytometry (AID 1862; in the data active = percent of DMSO control GFP below about 86%;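 also: lower values mimic rapamycin by blocking the RPL19A rise seen in DMSO cells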); conditions: S. cerevisiae RPL19A-GFP strain, flow cytometry fluorescence, 3 h; at 10 µM; stronger effect = lower value
[2] = modulators of MEP2-GFP levels in yeast, primary screen, S. cerevisiae, multiplex flow cytometry (AID 1867;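 active = GFP response, as percent of the DMSO control, above the screen-wide mean plus 3 SD, about 139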;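 also: median GFP channel fluorescence of barcode-gated MEP2-GFP cells measured by flow cytometry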); conditions: S. cerevisiae MEP2-GFP strain, 3 h, at 10 µM, stronger effect = higher value, 100% means same as DMSO wells
[3] = modulators of CIT2-GFP expression in yeast, primary screen, S. cerevisiae, GFP fusion, multiplex flow cytometry (AID 1870;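 active = percent response above a set limit, the screen-wide mean plus 3 SD, cut at about 130% in these data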;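 also: barcoded CIT2-GFP strain pooled with four other GFP strains with rapamycin as positive control; median GFP fluorescence per well over plate mean of DMSO wells so 100% = DMSO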); conditions: 3 h, at 10 µM, stronger effect = higher value
[4] = modulators of LAP4-GFP expression in yeast, primary screen, S. cerevisiae, multiplex flow cytometry (AID 1873;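 active = GFP signal, as percent of the solvent control, above the screen mean plus 3 SD, about 149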); conditions: 3 h, at 10 µM, stronger effect = higher value
[5] = modulators of AGP1-GFP expression in yeast TOR pathway, primary screen, cell-based, multiplex flow cytometry, S. cerevisiae (AID 1887;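 active = GFP signal above the screen-wide mean plus 3 SD, that is over about 124.5% of the solvent control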;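 also: AGP1-GFP fusion strain of S. cerevisiae within a five-strain barcoded multiplex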); conditions: 3 h, at 10 µM, stronger effect = higher value
[6] = inhibitors of CD8+ T cell-vesicle binding, pilot screen, LFA-1/ICAM-1 modulator project, MLPCN validation set, flow cytometry (AID 2523;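 active = response below a set limit, under 55% cells CD8-positive and vesicle-bound, and CD8 cells' 90th-percentile brightness under 279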;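 as to vesicle binding response: mean PE anti-B7-1 fluorescence of CD8+ cells relative to row control; 100% = QL9-loaded vesicles with DMSO vehicle in the same plate row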); conditions: 2C mouse CD8+ T cells, at 7 µM, stronger effect = lower value; double positive events: measured here: CD8+/vesicle+ event percentage
[7] = target: Integrin beta-1 (Homo sapiens) + Integrin alpha-4 (Homo sapiens) (UniProt P13612+P05556); assay: inhibition of HUTS-21 binding to VLA-4, pilot screen, VLA-4 allosteric modulator project, U937 cells, HUTS-21 mAb, flow cytometry, validation set (AID 2674;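 active = inhibition above 50%, about 3 SD of the validation set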;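 also: antibody binding induced by the VLA-4 ligand LDV present at three times its Kd; 0% = LDV ligand with antibody and no compound and 100% = antibody without LDV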); conditions: HUTS-21 LIBS mAb binding, at 6.7 µM, stronger effect = higher value, binding induced by LDV ligand
[8] = superoxide lowering in aged yeast cells, pilot screen, validation compound set (AID 2706;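 active = superoxide response below 65% of plate, a cut near 3 SD across the whole screen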;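 also: yeast exposed to compound for one week at 30 degrees C before staining; 100% = mean of all compound wells on the same plate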); conditions: S. cerevisiae aging, superoxide DHE fluorescence; at 10 µM, stronger effect = lower value
[9] = target: Beta-adrenergic receptor kinase 1 (Homo sapiens) (UniProt P25098); assay: GRK2 binders displacing RNA aptamer, biochemical, validation, human GRK2, bead flow cytometry (AID 488806;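 active = aptamer binding inhibition above 30%, about 3 SD of noise from non-fluorescent compounds; inactive = inhibition at or below 30%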); conditions: bead-bound GRK2, FAM-aptamer displacement, at 10 µM, stronger effect = higher value
[10] = target: AP-2 complex subunit beta (Homo sapiens) (UniProt P63010); assay: inhibitors of arrestin peptide binding to AP2, pilot screen, biochemical, validation set, GST-AP2 beads, flow cytometry (AID 504541;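 active = inhibition above 54%, about 3 SD of non-fluorescent compounds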;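 also: AP2 carries R879A mutation and is captured from E. coli lysate; bead-bound FITC arrestin peptide fluorescence measuring arrestin peptide binding to AP2; 0% = DMSO wells and 100% = excess unlabeled arrestin peptide control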); conditions: FITC arrestin peptide, at 10 µM, stronger effect = higher value, AP2 beta2 appendage fragment, R879A mutant
[11] = yeast V-ATPase proton transport modulators, S. cerevisiae, pHLuorin, HTS validation (AID 504600; in the data active = response above about 15%;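 also: plate controls were DMSO for no effect and reference compound for full effect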); conditions: S. cerevisiae pHLuorin cytosolic pH, at 10 µM, stronger effect = higher value
[12] = system: anti-desmoglein-3 scFv antibody binding to human DSG3; assay: inhibitors of anti-DSG3 scFv binding to DSG3, pilot screen, biochemical, validation compound set, bead-based, flow cytometry (AID 588368;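 active = binding below the plate cutoff, the plate median minus 3 SD, with a reading above zero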;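 also: signal is the median channel fluorescence of bead-bound GFP antibody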); conditions: Protein G beads, DSG3-Fc, scFv-GFP binding, at 10 µM, stronger effect = lower value
[13] = inhibitors of fungal efflux pumps CDR1, CDR2, MDR1, pilot screen, validation compound set, multiplex, phenotypic (AID 588506);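 also: Nile Red retained in cells so higher fluorescence means more efflux inhibition; 0 = negative control wells and 1 = enniatin B 25 µM full block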; conditions: S. cerevisiae pump-expressing triplex, Nile Red efflux flow cytometry; at 10 µM; stronger effect = higher value; the pumps come from Candida albicans
[14] = target: ATP-binding cassette sub-family B member 6 (Homo sapiens) (UniProt Q9NP58); assay: ABCB6 transporter inhibitors, pilot screen, K562-ABCB6 cells, flow cytometry, validation set (AID 588550;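 active = inhibition above the screen-wide mean plus 3 SD, about 51%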;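 also: 0% = DMSO wells and 100% = benzethonium chloride 70 µM positive control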); conditions: K562-ABCB6 porphyrin accumulation, 1 h, at 10 µM, stronger effect = higher value
[15] = promoters of myeloid differentiation in arrested cells, primary screen, cell-based, GFP/MAC1 double positive, flow cytometry, validation set (AID 588685;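 active = differentiation response of at least 50%, scaled between solvent and reference control, from cells with both markers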;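 also: compound exposure lasts four days before antibody staining and flow analysis; 0% = DMSO wells and 100% = 5 µM fulvestrant positive control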); conditions: ER-HoxA9 marrow cells, stronger effect = higher value, normalized: vehicle 0, fulvestrant 100

Sequence of AP-2 complex subunit beta (Homo sapiens) (P63010 whole entry, looked up, the tested form may be a part, one chain of several): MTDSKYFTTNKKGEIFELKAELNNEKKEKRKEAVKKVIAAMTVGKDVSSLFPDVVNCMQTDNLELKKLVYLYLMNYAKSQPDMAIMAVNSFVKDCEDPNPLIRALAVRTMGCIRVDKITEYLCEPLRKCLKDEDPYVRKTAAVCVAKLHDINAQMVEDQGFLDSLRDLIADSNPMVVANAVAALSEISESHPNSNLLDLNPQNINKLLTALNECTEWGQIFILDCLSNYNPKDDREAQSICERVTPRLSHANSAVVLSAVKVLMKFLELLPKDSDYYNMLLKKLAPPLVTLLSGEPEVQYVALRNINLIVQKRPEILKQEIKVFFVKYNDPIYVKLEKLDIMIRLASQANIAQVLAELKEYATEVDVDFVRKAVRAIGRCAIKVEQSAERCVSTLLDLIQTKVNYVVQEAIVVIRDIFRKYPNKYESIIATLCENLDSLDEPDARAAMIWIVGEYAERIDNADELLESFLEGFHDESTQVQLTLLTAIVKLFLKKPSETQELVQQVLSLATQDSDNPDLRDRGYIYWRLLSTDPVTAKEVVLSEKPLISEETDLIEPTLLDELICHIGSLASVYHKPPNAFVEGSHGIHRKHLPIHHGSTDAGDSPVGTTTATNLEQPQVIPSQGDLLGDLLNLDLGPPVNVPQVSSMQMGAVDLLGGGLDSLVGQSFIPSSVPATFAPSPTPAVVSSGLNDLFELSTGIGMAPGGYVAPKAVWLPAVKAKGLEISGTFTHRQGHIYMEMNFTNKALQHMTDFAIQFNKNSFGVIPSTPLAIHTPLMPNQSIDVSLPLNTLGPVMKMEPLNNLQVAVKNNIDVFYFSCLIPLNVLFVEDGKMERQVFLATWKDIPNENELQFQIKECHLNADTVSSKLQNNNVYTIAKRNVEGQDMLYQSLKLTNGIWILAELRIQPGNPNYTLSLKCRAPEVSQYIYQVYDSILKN
Sequence of ATP-binding cassette sub-family B member 6 (Homo sapiens) (Q9NP58 whole entry, looked up): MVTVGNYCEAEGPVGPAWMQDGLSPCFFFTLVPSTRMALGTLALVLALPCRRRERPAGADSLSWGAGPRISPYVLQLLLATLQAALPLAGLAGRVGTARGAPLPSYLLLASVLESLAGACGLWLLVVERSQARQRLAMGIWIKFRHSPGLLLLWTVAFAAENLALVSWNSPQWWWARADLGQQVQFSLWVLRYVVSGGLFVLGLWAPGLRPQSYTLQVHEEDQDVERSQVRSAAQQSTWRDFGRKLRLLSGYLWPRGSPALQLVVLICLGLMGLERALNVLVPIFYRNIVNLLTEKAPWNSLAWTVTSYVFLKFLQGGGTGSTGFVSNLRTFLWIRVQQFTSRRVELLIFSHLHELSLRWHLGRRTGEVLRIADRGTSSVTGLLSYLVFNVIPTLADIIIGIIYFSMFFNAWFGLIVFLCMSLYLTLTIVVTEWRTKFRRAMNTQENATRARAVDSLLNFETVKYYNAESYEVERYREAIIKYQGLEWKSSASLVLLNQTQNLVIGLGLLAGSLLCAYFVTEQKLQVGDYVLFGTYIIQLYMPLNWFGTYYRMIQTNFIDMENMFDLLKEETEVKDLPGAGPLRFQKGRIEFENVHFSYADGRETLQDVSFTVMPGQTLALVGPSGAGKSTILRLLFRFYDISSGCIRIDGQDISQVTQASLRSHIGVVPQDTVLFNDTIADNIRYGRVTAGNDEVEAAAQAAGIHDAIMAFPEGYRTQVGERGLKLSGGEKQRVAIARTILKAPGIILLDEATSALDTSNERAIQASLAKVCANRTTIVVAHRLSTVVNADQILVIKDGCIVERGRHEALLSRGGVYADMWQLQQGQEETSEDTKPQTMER
Sequence of Integrin beta-1 (Homo sapiens) + Integrin alpha-4 (Homo sapiens) (P05556 whole entry, looked up): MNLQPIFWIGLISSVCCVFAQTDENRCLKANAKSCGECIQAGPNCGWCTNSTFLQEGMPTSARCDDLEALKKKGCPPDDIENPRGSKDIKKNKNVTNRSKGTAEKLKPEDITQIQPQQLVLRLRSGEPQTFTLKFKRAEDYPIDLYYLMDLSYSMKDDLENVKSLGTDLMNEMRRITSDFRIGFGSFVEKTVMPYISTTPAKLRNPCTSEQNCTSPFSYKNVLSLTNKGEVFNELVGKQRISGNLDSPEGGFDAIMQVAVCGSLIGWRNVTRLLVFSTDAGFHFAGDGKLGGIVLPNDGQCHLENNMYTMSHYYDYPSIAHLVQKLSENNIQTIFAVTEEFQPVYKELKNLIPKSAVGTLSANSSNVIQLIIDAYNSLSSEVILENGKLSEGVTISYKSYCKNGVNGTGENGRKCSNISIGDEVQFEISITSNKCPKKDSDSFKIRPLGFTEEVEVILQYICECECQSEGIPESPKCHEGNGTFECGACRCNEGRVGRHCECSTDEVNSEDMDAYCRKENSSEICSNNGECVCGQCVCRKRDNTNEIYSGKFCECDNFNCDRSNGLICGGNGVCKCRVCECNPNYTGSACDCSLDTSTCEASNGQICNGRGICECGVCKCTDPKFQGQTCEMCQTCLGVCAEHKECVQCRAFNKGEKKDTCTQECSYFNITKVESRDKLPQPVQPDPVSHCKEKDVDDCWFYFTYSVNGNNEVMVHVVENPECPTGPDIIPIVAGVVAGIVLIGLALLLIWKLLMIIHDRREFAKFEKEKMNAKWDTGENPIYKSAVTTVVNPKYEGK
Sequence of Integrin beta-1 (Homo sapiens) + Integrin alpha-4 (Homo sapiens) (P13612 whole entry, looked up): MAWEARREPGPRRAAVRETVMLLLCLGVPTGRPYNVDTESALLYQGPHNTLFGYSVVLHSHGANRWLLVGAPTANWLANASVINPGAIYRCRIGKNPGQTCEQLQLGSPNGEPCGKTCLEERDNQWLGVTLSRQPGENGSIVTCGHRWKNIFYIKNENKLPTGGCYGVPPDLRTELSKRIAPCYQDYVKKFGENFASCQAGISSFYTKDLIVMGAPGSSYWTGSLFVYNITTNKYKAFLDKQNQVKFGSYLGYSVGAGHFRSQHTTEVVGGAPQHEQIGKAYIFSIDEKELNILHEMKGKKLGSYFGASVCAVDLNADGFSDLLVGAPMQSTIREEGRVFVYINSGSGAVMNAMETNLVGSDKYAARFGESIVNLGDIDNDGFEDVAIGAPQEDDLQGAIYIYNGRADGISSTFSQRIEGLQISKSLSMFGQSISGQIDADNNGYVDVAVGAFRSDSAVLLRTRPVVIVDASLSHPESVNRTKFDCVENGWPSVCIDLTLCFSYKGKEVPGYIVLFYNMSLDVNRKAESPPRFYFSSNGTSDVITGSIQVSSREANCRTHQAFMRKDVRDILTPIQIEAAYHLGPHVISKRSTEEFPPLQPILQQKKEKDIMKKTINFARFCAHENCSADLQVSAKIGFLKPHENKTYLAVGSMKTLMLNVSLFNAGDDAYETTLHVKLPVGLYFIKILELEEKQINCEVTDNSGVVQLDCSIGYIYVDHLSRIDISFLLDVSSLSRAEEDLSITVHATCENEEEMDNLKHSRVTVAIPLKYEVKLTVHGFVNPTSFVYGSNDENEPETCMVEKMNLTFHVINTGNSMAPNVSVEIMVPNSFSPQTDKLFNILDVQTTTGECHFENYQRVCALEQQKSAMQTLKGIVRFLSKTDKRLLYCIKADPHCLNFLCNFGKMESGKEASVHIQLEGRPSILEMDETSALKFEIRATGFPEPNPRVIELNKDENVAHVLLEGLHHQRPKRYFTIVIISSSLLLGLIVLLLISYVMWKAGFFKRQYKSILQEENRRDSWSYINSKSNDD
Sequence of Beta-adrenergic receptor kinase 1 (Homo sapiens) (P25098 whole entry, looked up): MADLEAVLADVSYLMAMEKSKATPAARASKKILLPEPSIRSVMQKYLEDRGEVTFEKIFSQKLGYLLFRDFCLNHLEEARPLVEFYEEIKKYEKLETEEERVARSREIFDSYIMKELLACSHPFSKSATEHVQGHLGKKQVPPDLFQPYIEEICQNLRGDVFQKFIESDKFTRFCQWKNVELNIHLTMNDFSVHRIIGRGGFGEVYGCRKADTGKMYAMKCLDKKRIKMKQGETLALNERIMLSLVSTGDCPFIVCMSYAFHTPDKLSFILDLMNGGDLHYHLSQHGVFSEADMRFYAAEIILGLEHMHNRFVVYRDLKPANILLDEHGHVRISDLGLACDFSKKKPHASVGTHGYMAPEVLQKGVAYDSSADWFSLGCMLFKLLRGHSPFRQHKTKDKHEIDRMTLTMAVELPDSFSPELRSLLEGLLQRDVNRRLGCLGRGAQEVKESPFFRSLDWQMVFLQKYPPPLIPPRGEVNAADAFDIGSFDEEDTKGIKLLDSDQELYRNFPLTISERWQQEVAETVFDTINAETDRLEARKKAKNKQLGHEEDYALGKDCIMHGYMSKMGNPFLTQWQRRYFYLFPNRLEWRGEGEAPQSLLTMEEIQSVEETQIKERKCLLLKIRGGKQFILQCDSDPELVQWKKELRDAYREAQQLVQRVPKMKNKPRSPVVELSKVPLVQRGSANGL

Cn1c2ccccc2c2cc(/C=C(\NC(=O)c3ccccc3)C(=O)O)ccc21
58%: double positive events [6]
inactive: percent of DMSO control GFP [1] 95.6% | GFP response vs DMSO [2] 90.8% | percent response of DMSO control [3] 106% | GFP response vs DMSO [4] 92.3% | GFP response, % of DMSO [5] 95.7% | vesicle binding response [6] 107% | inhibition [7] -9.57% | superoxide response (% of plate) [8] 111% | aptamer binding inhibition [9] 3% | inhibition [10] -8.15% | response [11] 1.01% | binding (% of control) [12] 96.5% | efflux inhibition (fraction of control) [13] -0.43 | inhibition [14] 10% | differentiation response [15] -14.7%

CCOc1cc(C)cc2oc(=O)cc(-c3ccccc3)c12
inactive: percent of DMSO control GFP [1] 99.5% | GFP response vs DMSO [2] 105% | percent response of DMSO control [3] 92% | GFP response vs DMSO [4] 123% | GFP response, % of DMSO [5] 92.8% | vesicle binding response [6] 138% | inhibition [7] -5.84% | superoxide response (% of plate) [8] 88.9% | aptamer binding inhibition [9] 4% | inhibition [10] 14.1% | response [11] 8.03% | binding (% of control) [12] 102% | efflux inhibition (fraction of control) [13] 0.18 | inhibition [14] 5% | differentiation response [15] -16.4%
54.7%: double positive events [6]

CC(=O)OCC(=O)[C@H]1CC[C@H]2[C@@H]3CC=C4C[C@@H](O)CC[C@]4(C)[C@H]3CC[C@]12C
59.7%: double positive events [6]
inactive: percent of DMSO control GFP [1] 106% | GFP response vs DMSO [2] 95.9% | percent response of DMSO control [3] 114% | GFP response vs DMSO [4] 115% | GFP response, % of DMSO [5] 89.4% | vesicle binding response [6] 174% | inhibition [7] 4.42% | superoxide response (% of plate) [8] 99% | aptamer binding inhibition [9] 0% | inhibition [10] -2.87% | response [11] 0.3% | binding (% of control) [12] 101% | efflux inhibition (fraction of control) [13] 0.29 | inhibition [14] 6% | differentiation response [15] -27.6%

CC(C)(C)[C@]1(O)CCN2C[C@H]3c4ccccc4CCc4cccc(c43)[C@@H]2C1
35.9%: double positive events [6]
inactive: percent of DMSO control GFP [1] 106% | GFP response vs DMSO [2] 97.9% | percent response of DMSO control [3] 112% | GFP response vs DMSO [4] 102% | GFP response, % of DMSO [5] 107% | vesicle binding response [6] 134% | inhibition [7] -20.8% | superoxide response (% of plate) [8] 95.1% | aptamer binding inhibition [9] -4% | inhibition [10] -19.5% | response [11] 1.63% | binding (% of control) [12] 106% | efflux inhibition (fraction of control) [13] -0.2 | inhibition [14] 6% | differentiation response [15] 20.8%

CC(=O)NCCCCCCNC(C)=O
55.5%: double positive events [6]
inactive: percent of DMSO control GFP [1] 106% | GFP response vs DMSO [2] 92.8% | percent response of DMSO control [3] 110% | GFP response vs DMSO [4] 90.3% | GFP response, % of DMSO [5] 106% | vesicle binding response [6] 198% | inhibition [7] 4.42% | superoxide response (% of plate) [8] 85.1% | aptamer binding inhibition [9] -1% | inhibition [10] -11.9% | response [11] 6% | binding (% of control) [12] 94.1% | efflux inhibition (fraction of control) [13] -0.31 | inhibition [14] 5% | differentiation response [15] -22.8%

C[C@H]1C[C@H]2[C@@H]3CCC4=CC(=O)C=C[C@]4(C)[C@@]3(Cl)[C@@H](O)C[C@]2(C)[C@@]1(O)C(=O)CO
inactive: percent of DMSO control GFP [1] 101% | GFP response vs DMSO [2] 103% | percent response of DMSO control [3] 106% | GFP response vs DMSO [4] 103% | GFP response, % of DMSO [5] 98.8% | vesicle binding response [6] 190% | inhibition [7] 4.42% | superoxide response (% of plate) [8] 85.2% | aptamer binding inhibition [9] 2% | inhibition [10] -8.65% | response [11] 4.84% | binding (% of control) [12] 96.9% | efflux inhibition (fraction of control) [13] -0.24 | inhibition [14] 6% | differentiation response [15] -9.89%
53.7%: double positive events [6]

COCCOC(=O)c1c(C)oc2ccc(OCc3cc(C(=O)OC)oc3C)cc12
inactive: percent of DMSO control GFP [1] 97.6% | GFP response vs DMSO [2] 102% | percent response of DMSO control [3] 93.9% | GFP response vs DMSO [4] 101% | GFP response, % of DMSO [5] 98.1% | vesicle binding response [6] 202% | inhibition [7] 10.9% | superoxide response (% of plate) [8] 93.4% | aptamer binding inhibition [9] 0% | inhibition [10] -4.42% | binding (% of control) [12] 98.7% | efflux inhibition (fraction of control) [13] 0.06 | inhibition [14] 4% | differentiation response [15] -11.5%
active: response [11] 26.8%
52.6%: double positive events [6]

CC(C)OC(=O)CC1C(=O)NCCN1C(=S)NC(=O)c1cccs1 (stereo unspecified)
63.2%: double positive events [6]
inactive: percent of DMSO control GFP [1] 98.1% | GFP response vs DMSO [2] 86.7% | percent response of DMSO control [3] 107% | GFP response vs DMSO [4] 98.4% | GFP response, % of DMSO [5] 107% | vesicle binding response [6] 190% | inhibition [7] 10% | superoxide response (% of plate) [8] 87.2% | aptamer binding inhibition [9] -2% | inhibition [10] -4.49% | response [11] 2.24% | binding (% of control) [12] 104% | efflux inhibition (fraction of control) [13] -0.2 | inhibition [14] 8% | differentiation response [15] 0%

COc1ccc2[nH]cc(CCNC(=O)C3CCCNC3=O)c2c1 (stereo unspecified)
inactive: percent of DMSO control GFP [1] 103% | GFP response vs DMSO [2] 97.9% | percent response of DMSO control [3] 104% | GFP response vs DMSO [4] 104% | GFP response, % of DMSO [5] 105% | vesicle binding response [6] 218% | inhibition [7] -2.11% | superoxide response (% of plate) [8] 100% | aptamer binding inhibition [9] -7% | inhibition [10] -18.5% | response [11] 2.02% | binding (% of control) [12] 103% | efflux inhibition (fraction of control) [13] -0.24 | inhibition [14] 7% | differentiation response [15] 6.26%
57.5%: double positive events [6]

O=C(O)CC(O)C(=O)O (stereo unspecified)
62.1%: double positive events [6]
inactive: percent of DMSO control GFP [1] 101% | GFP response vs DMSO [2] 106% | percent response of DMSO control [3] 103% | GFP response vs DMSO [4] 104% | GFP response, % of DMSO [5] 99.6% | vesicle binding response [6] 146% | inhibition [7] 10.9% | superoxide response (% of plate) [8] 95.8% | aptamer binding inhibition [9] 3% | inhibition [10] 1.04% | response [11] -1.46% | binding (% of control) [12] 99.3% | efflux inhibition (fraction of control) [13] 0.1 | inhibition [14] 14% | differentiation response [15] 1.41%

COc1ccccc1C(=O)c1cc2ccc(O)cc2oc1=O
57.1%: double positive events [6]
inactive: percent of DMSO control GFP [1] 103% | GFP response vs DMSO [2] 110% | percent response of DMSO control [3] 105% | GFP response vs DMSO [4] 100% | GFP response, % of DMSO [5] 100% | vesicle binding response [6] 147% | inhibition [7] 12.8% | superoxide response (% of plate) [8] 99.2% | aptamer binding inhibition [9] 1% | inhibition [10] -2.87% | response [11] 5.05% | binding (% of control) [12] 104% | efflux inhibition (fraction of control) [13] 0.03 | inhibition [14] -208% | differentiation response [15] -14.7%
